From PubChem
TGFb inhibitor = qHTS for Inhibitors of TGF-b; HepG2 CAGA-GFP TGF-b/SMAD3 reporter, GFP fluorescence, 18 h; TGF-beta stimulated, 500 pg/mL final; Potency, µM (series often up to 46.1 µM), without a hit: at the top dose activity, negative = inhibition, most hits filed as inhibitors; 1.2% of 410,000 active; AID 588855, 2011; also: potency is read from the fitted curve at half-maximal effect; % is scaled to controls: 0 for no effect and ±100 for the full control effect; nearly all actives have a fitted effect of over 65% in size
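Using HEPG2 CAGA-GFP reporter cells at 1000 cells/well, we pinned test compounds, stimulated with recombinant TGF-beta (500 pg/mL final) and measured total well GFP after 18 h.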
D3 ag = qHTS of D3 Dopamine Receptor Agonist: qHTS; D3R DiscoveRx beta-arrestin cells, luminescence, 90 min; 0.58% of 410,000 active; AID 652048, 2013; max activation, %; D(3) dopamine receptor (Homo sapiens), P35462; in the data active = max activation above about 30%; also: 0% is about no effect
Target sequence (P35462 whole entry, looked up): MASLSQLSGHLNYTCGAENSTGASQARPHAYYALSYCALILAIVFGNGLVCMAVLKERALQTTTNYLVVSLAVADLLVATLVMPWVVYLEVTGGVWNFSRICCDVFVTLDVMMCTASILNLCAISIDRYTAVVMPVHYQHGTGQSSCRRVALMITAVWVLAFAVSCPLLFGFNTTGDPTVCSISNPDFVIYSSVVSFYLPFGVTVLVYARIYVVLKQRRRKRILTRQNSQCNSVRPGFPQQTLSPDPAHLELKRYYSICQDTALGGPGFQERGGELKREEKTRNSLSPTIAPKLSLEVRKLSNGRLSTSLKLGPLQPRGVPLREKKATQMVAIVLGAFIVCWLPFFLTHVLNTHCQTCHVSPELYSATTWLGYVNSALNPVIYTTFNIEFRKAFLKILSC
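Cells at 1500/well, incubated overnight, then treated with pinned compounds (dopamine as control) for 90 min at 37 degrees C. DiscoveRx reagent added for 30 - 60 minutes at room temperature; luminescence read.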
HepG2 viability = qHTS for Inhibitors of TGF-b: Cytotox Counterscreen; HepG2 CAGA-GFP viability, ATP luminescence, 18 h; AID 588856, 2011; Potency, µM (titrated, usually from 46.1 µM), for inactives: top-dose activity change, negative = cytotoxicity, actives largely listed as cytotoxic; 0.76% of 410,000 active; also: potency is read from the fitted curve at half-maximal effect
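HepG2 CAGA-GFP cells (1000/well, DMEM with 1% FBS) received compound, then TGF-beta at 500 pg/mL final, and were incubated 18 hours at 37 degrees C. Viability was read by CellTiter-Glo luminescence. Media-only wells were set as complete cell-killing and DMSO as no toxicity.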
ATXN2 expr inh = Primary qHTS for Inhibitors of ATXN expression; HEK-293 ATXN2-luciferase reporter, luminescence, 24 h; Potency, µM (titrated, usually from 57 µM), inactives show top-dose activity change, negative = inhibition, actives largely listed as inhibitors; 0.72% of 360,000 active; AID 1745845, 2022; also: potency is read from the fitted curve at half-maximal effect; % is scaled to controls: 0 for no effect and ±100 for the full control effect; nearly all actives have a fitted effect of over 55% in size
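qHTS (up to 57 uM final) was run with 24 h compound exposure of reporter cells at 37 °C. Each well was multiplexed: SteadyGlo luminescence measured ATXN2-luciferase expression after a fluorogenic Gly-Phe-AFC viability readout (25 uM final).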
S2 tox = Viability Counterscreen for Primary qHTS for Inhibitors of ATXN expression; 0.49% of 400,000 active; AID 651635, 2014; S2 cells (HEK-293 line with an ATXN2-luciferase reporter) viability, CellTiter-Fluor protease fluorescence, 24 h; Potency, µM (titrated, usually from 56.7 µM), most hits filed as cytotoxic; also: potency is read from the fitted curve at half-maximal effect; nearly all actives have a fitted effect of over 40% in size
DRD3 antagonist = qHTS of D3 Dopamine Receptor Antagonist: qHTS; D(3) dopamine receptor (Homo sapiens), P35462; D3R cells, DiscoveRx beta-arrestin luminescence, antagonist mode; active compounds read low; max response, negative = inhibition, %; 2.5% of 360,000 active; in the data active = max response below about -50%; inconclusive = no clear call, values can overlap the other calls; also: % is scaled to controls: 0 for no effect and ±100 for the full control effect
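Cells expressing the human receptor were seeded at 1500 cells/well, incubated overnight at 37 degrees C in 5% CO2, then exposed to library compounds with dopamine controls for 90 minutes at 37 degrees C before luminescent detection.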
* = called active by the depositor; i = inactive; ? = inconclusive; nt = no result given; ! = not confirmed by another sample; [ ] = dose if it differs, or a comment. This is a sample that favours compounds with a hit; in the whole collection about 4.7% have one here. Unless noted, calls follow the shape of the dose curve; as a rule, active = well fitted curve in the direction sought with a large enough effect; inconclusive = small, poorly fitted or top-dose-only effect, or another doubt; inactive = no such curve, though single readings can be large; an effect the other way counts as inactive or inconclusive.

SMILES	TGFb inhibitor	D3 ag	HepG2 viability	ATXN2 expr inh	S2 tox	DRD3 antagonist
COc1ccc2c(c1)CCc1c(C(=O)NCCc3ccc(OC)c(OC)c3)noc1-2	-25%	20	-23%	-34%	i	-13
Cc1ccc(CNc2ncnc3sc(C(=O)N4CCC(N5CCCC(O)C5)CC4)c(C)c23)o1 (configuration not stated)	nt	nt	nt	nt	i	nt
O=C(COCC(=O)Nc1cccc(C(F)(F)F)c1)Nc1cccc(C(F)(F)F)c1	-20%	-9	22µM*	-14%	i	17
CSc1ccc(C2=CC(=O)C[C@H](c3ccc4c(c3)OCO4)C2)cc1	0%	-31	3%	2%	i	-52*
N#C/C(=C\c1c(Oc2ccc(Br)cc2)nc2ccccn2c1=O)c1nc2ccccc2s1	?	19	6%	nt	nt	nt
O=c1c2c3c(sc2nc2n1CCC2)CCCCC3	-22%	5	-21%	7%	i	0
O=c1oc2ccccc2c(N2CCCC2)c1CN1CCCC1	-4%	-18	-8%	3%	i	-22
COc1cccc(-c2csc3ncnc(Sc4nnnn4C)c23)c1	?	nt	10%	?	?	nt
O=C(Nc1cccc(OC(F)(F)F)c1)C1Cc2c(-c3ccc4c(c3)OCO4)ccnc2O1 (configuration not stated)	?	-9	-61%	?	nt	-55*
O=C(NCc1ccco1)c1ccc2c(c1)N(Cc1ccc(Cl)cc1)C(=O)c1ccccc1S2=O (configuration not stated)	?	-12	1%	8%	i	nt
Cc1occc1C(=O)N/N=C/c1ccc(OCc2ccccc2)cc1	?	-2	-34%	26%	i	-14
CCOc1ccccc1NC(=O)C1CCCN1S(=O)(=O)c1ccc2nc(-c3ccccc3)[nH]c2c1 (configuration not stated)	11µM*	8	-27%	nt	nt	nt
O=C(NCCN1CCN(C(=O)c2cccs2)CC1)C(=O)Nc1ccc(Br)cc1	0%	-1	-12%	-20%	i	-25
CCCCNC(=O)NS(=O)(=O)c1ccc(N)cc1	nt	9	nt	11%	i	nt
Cc1ccc(C)c(NC(=O)c2nc(S(=O)(=O)Cc3ccc(F)cc3)ncc2Cl)c1	3.5µM*	-29	3.5µM*	nt	nt	nt
CO/N=C(\C(=O)O)c1csc(NC(=O)CCl)n1	nt	nt	nt	15%	i	nt
CC1=C(C(=O)OCc2ccccc2)C(c2ccc(C)o2)C2=C(CCCC2=O)N1 (configuration not stated)	25%	1	-41%	-2%	i	12
CCN(c1cccc(C)c1)C(CNS(=O)(=O)c1ccccc1)c1ccccc1 (configuration not stated)	?	-3	-56%	?	?	nt
Cc1ccc(-c2[nH]ncc2/C=N/n2c(COc3ccccc3)nc3ccccc3c2=O)cc1	10µM*	26	14µM*	?	nt	38
O=C1c2ccccc2-c2onc3c(NCCO)cc(NC4CCCCC4)c1c23	11µM*	-13	-41%	?	?	nt
Cc1ccc(CSCCC(=O)N2CCN(c3ccc(F)cc3)CC2)cc1	?	-14	-24%	nt	nt	nt
Cc1csc(NC(=O)C2CCCN(S(=O)(=O)c3ccc(Br)s3)C2)n1 (configuration not stated)	18µM*	-8	5%	-18%	i	6
COc1ccc2ccccc2c1/C=N/NC(=O)c1ccc([N+](=O)[O-])cc1	0%	-34	-8%	-8%	i	-97*
C=CC[C@@H](CC(=O)N[C@@H](CO)Cc1ccccc1)C(=O)NC[C@@H](OC(=O)[C@@H](CC=C)Cc1ccc(F)cc1)c1ccccc1	?	5	-1%	?	?	2
Cc1cc(Br)cn2c(Cc3ccccc3)c(-c3ccc(Cl)cc3)nc12	nt	-6	nt	18%	i	-19
SMILES	TGFb inhibitor	D3 ag	HepG2 viability	ATXN2 expr inh	S2 tox	DRD3 antagonist
CN(C)c1ncc(S(=O)(=O)c2ccc(Cl)cc2)c(-c2ccccc2)n1	?	-1	-1%	0%	i	-5
COc1cc(S(N)(=O)=O)cc(C(=O)O)c1OC	nt	nt	nt	4%	i	nt
COc1cc(-c2ccc3oc(-c4cccc(C)c4)c(C#CC4(O)CCCCC4)c3c2)cc(OC)c1OC	?	42*	-15%	-19%	i	10
CN1CC[C@@H](c2c(O)cc(O)c3c(=O)cc(-c4ccccc4Cl)oc23)[C@@H](O)C1	nt	nt	nt	0.15µM*	nt	nt
Nc1n[nH]c2ccccc12	2%	24	9%	-5%	i	8
O=C(NCCCc1nc2ccccc2n1Cc1ccccc1Cl)C1CCCCC1	-13%	-20	-8%	-15%	i	nt
Cc1c(CCOC(=O)c2ccc(Cl)cc2Cl)sc[n+]1CC(=O)c1ccc(Br)cc1	?	-2	14µM*	nt	i	-5
COc1cc2sc3ccc(-c4ccc(CN5CCOCC5)cc4)cc3c(=O)c2cc1OC	-11%	118*	-16%	1%	?	181
Cc1ccc(-n2c(-c3ccc(Br)cc3)c[n+]3c2CCc2ccc4cccnc4c2-3)cc1	3.2µM*	23	8.9µM*	5µM*	14µM*	?
O=C1OCCC1Sc1nnc(-c2ccc(Cl)cc2Cl)o1 (configuration not stated)	?	2	-34%	6.3µM*	i	4
Cc1ccc(Cn2c(CN3CCC(C(=O)NCCc4ccccc4)CC3)cc3ccccc32)cc1	?	-12	-97%	?	?	nt
O=C(Cn1cnc2c(NCc3ccccc3)ncnc21)NCCN1CCOCC1	?	-26	-10%	0%	i	-5
CCN(CC)Cc1ccc2cc(COC(=O)Nc3ccc(C(=O)NO)cc3)ccc2c1	nt	nt	nt	36%	nt	nt
CSCCNC(=O)c1ccc(OC2CCN(CCc3ccccc3)CC2)cc1	8%	-17	-27%	nt	i	-79*
COc1ccc(C(=O)NNC(=O)c2ccc3ccccc3n2)cc1	?	-15	-12%	20µM*	nt	-19
CCOc1ccccc1NC(=O)Cn1c(=O)n(-c2ccc(F)cc2)c(=O)c2c3c(sc21)CN(C(C)=O)CC3	-26%	-4	-2%	3%	i	nt
CCOc1ccc(NC(=O)CC2C(=O)N(c3cccc(C)c3)C(=O)N2Cc2ccco2)cc1 (configuration not stated)	-5%	-10	-2%	nt	nt	nt
